# Assay outcomes: PubChem, National Center for Advancing Translational Sciences (NCATS)
# This is one part of a sample in which hits are shown more often than they occur.
# Pf Dd2 growth – Plasmodium falciparum Dd2 growth inhibition. P. falciparum Dd2 growth, SYBR Green, 72 h. Potency, µM (highest dose often 28.9 µM), for inactives: top-dose activity, negative = inhibition, most hits filed as inhibitors. 4.3% of 120,000 active. AID 1347417; active = well fitted inhibition curve with a large enough effect;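 also: plate controls were DMSO vehicle for no effect and reference drug for full effect; nearly all actives have a fitted effect of over 65% in size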
#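 Readout: SYBR Green fluorescence, 485 nm excitation, 535 nm emission, after ~16 h lysis at 37C. Before that, Dd2-infected red cells (2.5% hematocrit) grew 72 h with compound, 29 uM top final concentration.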
# Active calls of the source: *; i = inactive; [ ] = remark or other dose. Potency is read from the fitted curve at half-maximal effect.
SMILES,Pf Dd2 growth
O=C1CCN(S(=O)(=O)c2ccccc2)CCCN(C2CCOCC2)CCN1,-27%
O=C(CCC[C@@H]1[C@H]2CCCN3CCC[C@@H](CN1C(=O)c1cccnc1)[C@@H]23)N1CCCC1,3%
CCOC(=O)c1sc2ccccc2c1S(=O)(=O)Nc1cc(OC)ccc1OC,53%
CC(=O)Nc1ccc(CN2CC3(C2)C(=O)N(Cc2ccc(C)o2)C(=O)[C@@H]2C[C@@H](O)CN23)cc1,-20%
N#Cc1ccc(CN2CCCN(S(=O)(=O)c3ccccc3)CCC(=O)NCC2)cc1,i
Cc1ccc(NC(=O)C2CCN(C(=O)c3nnn4c3COC(c3ccc(C)cc3)C4)CC2)cc1 (configuration not stated),i
CCC(=O)N1Cc2ccccc2OC2(CCN(C)CC2)C1,i
O=C(c1ccc2c(c1)OCO2)N1CCCC(n2cc(-c3nc(-c4ccccc4)no3)nn2)C1 (configuration not stated),i
CSc1cccc(NC(=O)c2ccc3c(c2)c(C)c(C)n3Cc2ccc(F)cc2)c1,10µM*
CN1CCC2(Cc3ccccc3CN(C(=O)CCC(=O)O)C2)C1 (configuration not stated),-7%
COCc1ccc2c(c1)c(OC(C)(C)C(=O)NCC(F)(F)F)nn2Cc1ccccc1,i
CCCN1CCC2(CC1)Cc1ccccc1CN(C(=O)C(C)C)C2,-16%
Cc1cc(C)c2c(=O)cc(C(=O)Nc3sc4c(c3C(=O)NCc3ccco3)CCCC4)oc2c1,-3%
O=c1[nH]ccn1C1CCN(Cc2ccc(OC(F)(F)F)cc2)CC1,-22%[44.1 µM]
Cc1ccc(C)c(NC(=O)CSc2nccn2-c2cccc(C)c2C)c1,3.5µM*
OCc1cccc(-c2ccc3ncc(Nc4cccc(C(F)(F)F)c4)n3n2)c1,-20%[44.1 µM]
Cc1ccc(C)c(C(=O)NCc2nnc3cc(-c4nc(C(C)C)no4)ccn23)c1,i
COc1ccccc1CN1CC(c2noc(-c3cc(C)cc(C)c3)n2)CC1=O (configuration not stated),i
Cc1cc(Nc2ccc(F)cc2F)nc(-n2nc(C)cc2C)n1,-23%
Cc1ccc(NC(=O)c2oc3ccc(S(=O)(=O)N4CCCCCC4)cc3c2C)cc1Cl,22%
O=c1c2c(CO)c(-c3ccc(F)cc3)nn2ccn1CCOc1ccccc1,i
O=C(NCC1CC1)c1cnc2n1CCN(CCc1ccccc1)CC2,8%[44.1 µM]
O=C1NCCCCCN(S(=O)(=O)c2cccc(F)c2)[C@H]2CCCC[C@@H]12,14%
Cc1ccc2c(CNCC(C)c3ccccc3)c(C(=O)O)n(Cc3ccccc3C)c2c1 (configuration not stated),i
CC(C)NC(=O)C1CCc2nnc(C3CCN(C(=O)c4ccccc4)CC3)n21 (configuration not stated),19%
SMILES,Pf Dd2 growth
O=C(CC1CCCCC1)N1CCC2(CC1)CC(N1CCN(c3ccccn3)CC1)CCO2 (configuration not stated),i
COc1cccc(-c2cc(C3CCN(C(=O)Nc4ccc(F)cc4)CC3)[nH]n2)c1,5.6µM*
COc1ccccc1-c1nc2nccc(-c3ccc4c(c3)OCCCO4)n2n1,-17%
O=C(c1ccccc1F)N1CCCC(Cc2nc(C3CCOCC3)no2)C1 (configuration not stated),-7%
O=C(NCc1cccc(Cl)c1)c1ccc(NC(=O)N2CC3CCCN3c3ccccc32)cc1 (configuration not stated),8.9µM*
CC(=O)Nc1cc(-c2cc(C(=O)NCc3cc(C)on3)c3c(c2)N(C)CCO3)ccn1,7.9µM*
CN(C)C(=O)N1CCn2nc(CNC(=O)c3cccc(-n4cnnc4)c3)cc2C1,2%
Cc1cccc(NC(=O)c2ccc3c(c2)N(C)C2CCCCCN2C3=O)c1 (configuration not stated),i
O=C(c1cc[n+]([O-])cc1)N1CCC2(CCCN(Cc3cccc(F)c3F)C2)C1 (configuration not stated),-14%
Cc1ccc(Cl)cc1NC(c1ccc(F)cc1)c1nnc(-c2ccccc2)o1 (configuration not stated),13µM*
Cc1ccc(-c2cc(N3CCCN(C(=O)c4ccsc4)CC3)n[nH]2)cc1C,i
Cc1ccc(C)c(C(=O)Nc2ccc3c(N4CCCC4)ncnc3c2)c1,2.5µM*
O=C1c2c(nc(COc3ccccc3)n2Cc2ccccc2)NCCN1Cc1ccccc1,-34%[44.1 µM]
CCOc1ccc(C(=O)Nc2c(C(=O)c3ccccc3)oc3ccccc23)cc1,-8%
Cc1cccc(NC(=O)N2CC=C(c3c[nH]c4ccccc34)CC2)c1C,3.2µM*
CN1CC2(C1)C(=O)N(Cc1cccc(Cl)c1)C(=O)[C@@H]1C[C@@H](O)CN12,i
COc1cccc(C(=O)c2cn(CC(=O)NCCc3ccccc3)c3nc(C)ccc3c2=O)c1,i
COc1ccccc1CN1Cc2cc(NC(=O)c3ccc4c(c3)OCO4)ccc2OC(C)C1=O (configuration not stated),4µM*
COc1cc(OC)cc(-c2nc3nc(C)c(CCC(=O)NCCC(C)C)c(C)n3n2)c1,43%
CCCCc1ccc(NC(=O)c2ccc(=O)n(Cc3cccc(C)c3)c2)cc1,i
CCOc1ccc(C(=O)Nc2ccc3nc(SCC(=O)N4CCOCC4)sc3c2)cc1,8.9µM*
Clc1ccc(CNc2ncnc3onc(-c4ccc(Cl)cc4)c23)cc1,i
O=C(NC1CCN(c2cc(-c3ccccc3)[nH]n2)CC1)c1cc2ccccc2[nH]1,i
COc1ccc(NC(=O)N[C@@H]2C=C[C@@H](c3c(C)nn(-c4ccccn4)c3C)C2)cc1,i
CC(=O)N1CCc2nn(CC(=O)Nc3ccc(C(F)(F)F)cc3)c(=O)cc2C1,i
SMILES,Pf Dd2 growth
CCOC(=O)c1ccc(NC(=O)c2cc3c([nH]c2=O)CC(c2ccccc2)CC3=O)cc1 (configuration not stated),-10%
CCCn1c(C)cnc1C1CCNC1 (configuration not stated),3%
CCc1ccc(-n2c(SCc3nc(-c4cc(OC)ccc4OC)no3)nnc2-c2ccccc2)cc1,11µM*
Cc1ccc2nc(N3CCC(C(=O)N4CCN(c5cccc(C)c5C)CC4)CC3)[nH]c2c1,-7%
COC(=O)C1=CN(CC(=O)Nc2ccc(C(C)C)cc2)S(=O)(=O)N=C1C,122%
O=C(CCC1CCN(S(=O)(=O)c2ccc(F)cc2)CC1)N1CCc2ccccc2C1,-15%
COc1ccccc1NC(=O)C(=O)c1cc(C)n(-c2cc(C)cc(C)c2)c1C,24%
CCS(=O)(=O)Nc1ccc(C2(C(=O)NCc3ccccc3F)CCCCC2)cc1,i
CN1CC(=O)N(c2ccc(Cl)cc2)Cc2c(NC3CCNCC3)ncnc21,3%
C[C@H]1[C@@H]2[C@@H](O)C([C@H](C)C(=O)NC(C)(C)C)CC[C@@]2(C)CC[C@@H]1NC(=O)c1cccc(F)c1 (some centres not stated),-5%
Cn1nccc1CN1CCC2(CC1)Cc1ccccc1NC2=O,-24%[44.1 µM]
Nc1nc(C2CC(N)C2)cc(N2CCN(C3CCCC3)C(=O)C2)n1 (configuration not stated),-10%
O=S(=O)(c1cccc(Cl)c1)c1nnn2c1nc(NCc1ccc3c(c1)OCO3)c1sccc12,-11%
Cc1ccncc1NC(=O)CC1=C2CCCCC2N(C)C1=O (configuration not stated),0%
Cc1cc(CN2CCc3nc(C(C)C)nc(-c4ccc(Cl)cc4)c3CC2)no1,8.9µM*
